# Screening results: PubChem BioAssay, National Center for Advancing Translational Sciences (NCATS)
# Compounds with a hit are over-represented: about 1.4% of the library has one in this group of screens.
# p53 reactivation: qHTS assay for re-activators of p53 using a Luc reporter; H1299 p53-A138V BP100-luciferase reporter, luminescence, 24 h; 0.063% of 320,000 active; AID 504706, 2011; Potency, µM (doses to about 92.2 µM), for inactives: at the top dose activity change, positive = activation, most hits filed as activators; also: potency is read from the fitted curve at half-maximal effect; % of control where 0% means no effect; nearly all actives have a fitted effect of over 45% in size
#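 p53-null H1299 cells stably carrying temperature-sensitive p53-A138V and a BP100-luciferase reporter were pinned with compounds (4-point, 1:5 series) and held 24 hrs at 37 deg C. Luminescence was read 10 min after detection reagent.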
# Mm-Cpn inhibitor: Inhibitors of TCP-1 ring complex (TRiC) of Methanococcus maripaludis (MmCpn): qHTS; purified Mm-Cpn ATPase, ADP Transcreener TR-FRET; Potency, µM (top dose mostly 76.9 µM), without a hit: at the highest dose activity, negative = inhibition, most hits filed as inhibitors; 0.031% of 330,000 active; also: potency is read from the fitted curve at half-maximal effect; % is scaled to controls: 0 for no effect and ±100 for the full control effect; nearly all actives have a fitted effect of over 80% in size
#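 Quantitative HTS used 25 nM Mm-CPN and 10 uM ATP in magnesium/KCl Tris buffer, pH 7.4, with 1 mM DTT. Hydrolysis ran 30 min at 37°C; ADP was read by HTRF.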
# 12-LOX inh: Primary qHTS assay for inhibitors of human arachidonate 12S-lipoxygenase (ALOX12): Round 2; Polyunsaturated fatty acid lipoxygenase ALOX12 (Homo sapiens), P18054; AID 1671190, 2021; purified 12hLO, xylenol orange hydroperoxide absorbance; Potency, µM (top dose mostly 108 µM), for inactives: at the highest dose activity change, negative = inhibition, actives largely listed as inhibitors; 1.1% of 580,000 active; also: potency is read from the fitted curve at half-maximal effect; % is scaled to controls: 0 for no effect and ±100 for the full control effect
# Target sequence (P18054 whole entry, looked up): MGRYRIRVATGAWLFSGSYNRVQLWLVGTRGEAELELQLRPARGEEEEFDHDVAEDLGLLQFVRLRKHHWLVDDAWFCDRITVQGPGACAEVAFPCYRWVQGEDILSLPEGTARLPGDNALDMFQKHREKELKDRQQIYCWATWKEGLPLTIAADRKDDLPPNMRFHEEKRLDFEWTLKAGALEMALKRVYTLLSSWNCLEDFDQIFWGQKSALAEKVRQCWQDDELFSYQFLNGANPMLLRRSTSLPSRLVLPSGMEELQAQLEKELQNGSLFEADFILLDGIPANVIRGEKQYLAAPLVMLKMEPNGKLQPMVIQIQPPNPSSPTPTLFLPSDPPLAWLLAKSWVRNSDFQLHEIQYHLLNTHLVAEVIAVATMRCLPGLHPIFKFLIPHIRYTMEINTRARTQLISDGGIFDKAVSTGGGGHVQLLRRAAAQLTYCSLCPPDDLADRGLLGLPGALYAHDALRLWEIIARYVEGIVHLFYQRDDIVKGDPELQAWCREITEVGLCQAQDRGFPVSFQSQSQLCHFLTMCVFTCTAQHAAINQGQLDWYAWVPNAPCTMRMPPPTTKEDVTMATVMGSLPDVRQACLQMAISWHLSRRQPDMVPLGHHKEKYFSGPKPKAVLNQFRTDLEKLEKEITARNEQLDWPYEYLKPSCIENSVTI
#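 Purified human 12hLO (150 nM final) in 25 mM Hepes, 0.01% Triton X-100, pH 7.0 was preincubated 15 min at room temperature with compound. Then 40 uM arachidonic acid was added, 30 min. Hydroperoxide was read by Fe-XO absorbance ratio 573/405 nm.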
# CCT modulator: High-Throughput Screening for Modulators of Cytosolic Chaperonin Activity; purified chaperonin ATPase assay, HTRF ADP detection, 30 min; activity change, % (concentration not given with the values), hits read low; 0.3% of 360,000 active; AID 651819, 2012; in the data active = activity change below about -30%; also: % is scaled to controls: 0 for no effect and ±100 for the full control effect
#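 First, chaperonin was dispensed at 40 nM or 20 nM final depending on batch activity. Next, compounds were pinned at 76 uM and ATP added at 10 uM. After 30 min at 37 °C, ADP detection reagents ran 30 min at ambient temperature.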
# S-ASM inh: Inhibitors of Secretory Acid Sphingomyelinase (S-ASM): qHTS. placental ASM, HMU-PC fluorogenic substrate, 60 min. Potency, µM (highest dose often 57.5 µM), for inactives: top-dose activity change, negative = inhibition, actives largely listed as inhibitors. 0.006% of 340,000 active. AID 504937, 2011; also: potency is read from the fitted curve at half-maximal effect
#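 Fluorescence read-out (Ex 386 nm, Em 447 nm) after stopping the reaction at pH 10. Enzyme: ASM from human placenta; substrate HMU-PC0, 9 uM final; 60 min, 37 °C. Compound preincubation 10 min, ambient temperature.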
# PINK1 modulator: A Quantitative High throughput Screen to Identify Chemical Modulators of PINK1 Expression; PINK1 immunofluorescence, high-content cytometry, 24 h; Potency, µM (series often up to 76.6 µM), without a hit: at the top dose activation (PINK1 increase), most hits filed as activators; 0.2% of 410,000 active; AID 624263, 2012; active = well fitted activation curve with a large enough effect; inconclusive = small, poorly fitted or top-dose-only effect; cell line not stated here; also: potency is read from the fitted curve at half-maximal effect; % of control where 0% means no effect; nearly all actives have a fitted effect of over 65% in size
#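 Compound titrations (5 concentrations, 24 h) on a stable cell line; DMSO and CCCP controls. Endpoint: fixed-cell PINK1 immunofluorescence with mitochondrial, cell and nuclear markers, scanned by microplate cytometer.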
# Active calls of the source: *; i = inactive; ? = inconclusive; · = no result given; ! = not confirmed by another sample; [ ] = remark or other dose. Unless noted, calls follow the shape of the dose curve; as a rule, active = well fitted curve in the direction sought with a large enough effect; inconclusive = small, poorly fitted or top-dose-only effect, or another doubt; inactive = no such curve, though single readings can be large; an effect the other way counts as inactive or inconclusive.
SMILES,p53 reactivation,Mm-Cpn inhibitor,12-LOX inh,CCT modulator,S-ASM inh,PINK1 modulator
O=S(=O)(Nc1nc2ccccc2nc1NCc1ccccc1)c1cccs1,·,·,-58.4%,·,·,·
COc1ccc(Br)cc1C1CC(=O)N2CN(C)CSC2=C1C#N (centres undefined),-0.8%,-3.4%,28.2µM*,1.9,0.0%,-1.0%
Cc1cc(Cl)ccc1N=c1ssnc1Cl,4.5%,0.6%,?,-0.7,-7.6%,-0.3%
O=S(=O)(c1ccc(F)cc1)N(Cc1nc(-c2ccccc2)no1)c1ccccc1,·,·,20.3%,·,·,·
N#C/C(=C/c1ccc(N2CCCCC2)o1)C(=O)Nc1ccc2ccccc2c1,26.0%,-2.6%,?,-0.3,-20.3%,7.08µM*
CC(=C1SC(=S)NC1=O)c1ccc(Cl)c(O)c1,·,·,28.2µM*,·,·,·
COC(=O)c1ccc(COC(=O)CCC(=O)c2ccc(Cl)cc2)cc1,·,·,3.3%,·,·,·
O=C(Nc1ccc(C23CC4CC(CC(c5ccccc5)(C4)C2)C3)cc1)c1ccc(-c2ccccc2)cc1,·,·,-0.4%,·,·,·
Cc1ccc(-c2nn(-c3ccccc3)c(-c3ccc(C)cc3)c2C)cc1,·,·,-25.6%,·,·,·
O=C1NC(=Nc2ccc(O)cc2)S/C1=C/c1ccco1,23.4%,1.8%,?,-1.9,3.1%,-1.5%
CC1(C)C(c2ccccc2)=NC(c2ccc(Br)cc2)N1O (centres undefined),-2.3%,-3.2%,7.94µM*,-1.3,-3.7%,1.3%
Cc1ccc(-c2cc(C(=O)Nc3ccc(C#N)cc3)c3ccccc3n2)o1,·,·,12.6µM*,·,·,·
O=[N+]([O-])c1cc(Cl)c2cccnc2c1O,17.8%,0.3%,?,-0.6,-2.8%,5.6%
CC(C)(C)OC(=O)CC12CCCCC1NC(=O)O2 (centres undefined),·,0.2%,13.0%,-49.2*,2.8%,-1.5%
O=C1C=C(C2CCCCC2)C(=O)c2ccccc21,·,·,44.7µM*,-4.4,-4.5%,7.3%
CSC(=S)N/N=C(\C)c1ccc(Br)cc1,?,2.2%,44.7µM*,0.1,-11.2%,3.4%
CCc1ccc2nc(-c3cccnc3)cc(C(=O)O)c2c1,·,·,-58.5%,·,·,·
N#C/C(=C/c1ccc(N2CCCCC2)o1)C(=O)Nc1ccc(Cl)cc1,?,-0.6%,?,-5.2,-3.0%,12.6µM*
CN1CC=C2C(C#N)=C(N)C(C#N)(C#N)C(c3cccc(Cl)c3Cl)C2C1 (centres undefined),?,-0.9%,-21.0%,1.4,496.3%,14.1µM*
CC(C)n1nc(C(=O)Nc2nnc(SCc3c(Cl)cccc3Cl)s2)c2ccccc2c1=O,7.7%,-22.6%,23.2%,-1.8,-6.8%,5.62µM*
COCCN(Cc1ccc(C(C)C)cc1)Cc1cc(=O)n2c3c(sc2n1)CCCC3,·,·,-8.5%,·,·,·
O=S(=O)(O)c1cc(O)c2cc(Nc3ccccc3)ccc2c1,·,·,35.5µM*,0.4,335.3%,-0.9%
Cc1cccc(NC(=S)N(Cc2ccc(Br)cc2)Cc2ccc(C(=O)O)cc2)c1,3.5%,1.3%,-13.8%,-2.0,12.8%,1.5%
Cc1ccc(CNC(=O)c2cc(=O)c3c(C)cc(C)cc3o2)cc1,·,·,-20.9%,·,·,·
O=C(c1ccncc1)N(c1ccc(N2CCOCC2)cc1)C(c1ccccc1)c1nc2ccccc2[nH]1 (centres undefined),·,·,11.2µM*,-0.6,·,8.1%
SMILES,p53 reactivation,Mm-Cpn inhibitor,12-LOX inh,CCT modulator,S-ASM inh,PINK1 modulator
O=C(Nc1ccccc1C(=O)NC(Cc1ccccc1)C(=O)O)c1ccco1 (centres undefined),0.6%,1.6%,-8.2%,-1.4,1.7%,1.9%
CCN(CC)CCCN(C/C=C/c1ccccc1)C/C=C/c1ccccc1,·,·,0.708µM*,·,·,·
O=C(Nc1ccc(Cl)cc1)Nc1nnc(-c2ccncc2)s1,3.1%,-0.3%,-13.4%,-0.2,41.3%,7.94µM*
O=C(N/N=C/C=C/c1ccco1)c1cccc([N+](=O)[O-])c1,-2.3%,-0.1%,-25.4%,1.7,-2.6%,7.0%
Fc1ccc(-n2nnc(-c3cccnc3Cl)n2)cc1,?,·,1.4%,-1.8,4.5%,4.9%
Cc1ccc(CNC(=O)CN2NS(=O)(=O)c3ccccc3C2=O)cc1,·,·,20µM*,-0.6,·,-0.2%
O=C(CCN1CCN(CCO)CC1)Nc1ccc(C2CCCC2)cc1,8.8%,0.7%,44.7µM*,-7.4,-2.2%,6.4%
CCn1c(C)[n+](CC)c2ccc(C(=O)N(C)c3ccccc3)cc21,2.8%,-3.3%,?,-32.9*,0.8%,-1.2%
NNc1nc2c(F)cc(F)cc2s1,?,-1.3%,39.8µM*,-0.2,-2.6%,3.9%
C=CCn1cc(CN2CCC(C(=O)Nc3ccc(Oc4cccnc4)cc3)CC2)c(C)n1,7.1%,-0.8%,8.0%,-31.3*,-0.3%,1.2%
O=[N+]([O-])c1ccc(N2CCN(Cc3cccc([N+](=O)[O-])c3)CC2)cc1,·,-0.8%,-5.5%,-0.8,-9.6%,1.6%
CCCn1nc(C(=O)OC(C)C(=O)NCc2ccco2)c2ccccc2c1=O (centres undefined),·,·,-28.2%,·,·,·
CC[n+]1c(C)ccc2cc(C)ccc21,·,·,5.62µM*,·,·,·
C/C(=N\NC(=S)Nc1cccc(C)c1)c1cc2ccccc2o1,25.9%,-1.3%,35.5µM*,-0.8,-12.2%,-0.4%
CCCCC(=O)NCc1ccc(-c2nc3ccccc3s2)cc1,·,·,-8.6%,·,·,·
O=[N+]([O-])c1ccc(NC(=S)NCCc2ccccc2)cc1,?,2.0%,44.7µM*,1.3,-4.8%,?
N#Cc1ccccc1COC(=O)C1COc2ccccc2O1 (centres undefined),·,·,47.9%,·,·,·
O=C(O)CCNc1ccc(NCCC(=O)O)c2c1C(=O)c1ccccc1C2=O,-8.3%,44.7µM*,20.0%,0.1,8.4%,0.8%
CCN1C(=O)C(Cc2ccc(OC)cc2OC)c2ccccc21 (centres undefined),·,·,-18.1%,·,·,·
C=CCNC(=O)CN1CCN(c2nc(-c3ccccc3)c3ccccc3n2)CC1,·,·,17.8%,·,·,·
C[S+](=O)([O-])c1cccc(CN2CC(COc3ccccc3)C3(C2)CN(c2ccccc2)C3)c1 (centres undefined),·,·,-0.4%,·,·,·
Cc1ccccc1-n1nc2c(c1NC(=O)C(C)(C)C)CS(=O)(=O)C2,0.9%,2.4%,21.0%,-43.0*,2.1%,1.5%
COc1ccc2ccc(OC(=O)/C=C/c3csc(C)n3)cc2c1,·,·,9.0%,·,·,·
